The nature of assay [1]: NCI Yeast Anticancer Drug Screen. Data for the rad50 strain (AID 155).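 Also: 0% = growth of vehicle-only cultures of the same strain.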 The following applies: S. cerevisiae rad50 strain growth inhibition; at 50.0 µM; hits give high values. The essentials: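 A DNA repair-deficient yeast mutant serves as the test organism; compound-induced growth inhibition is calculated against vehicle-treated cells.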
Assay [2] is described as follows: NCI Yeast Anticancer Drug Screen. Data for the mec2-1 strain (AID 157). The following applies: S. cerevisiae mec2-1 strain, at 50.0 µM, hits give high values. In short, it runs like this: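 Test agents were screened against the mec2-1 yeast strain, with defined DNA repair or cell cycle alteration. Growth was scored as inhibition against vehicle-only controls.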
A short description of assay [3]: NCI Yeast Anticancer Drug Screen. Data for the sgs1 mgt1 strain (AID 161).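 Also: 0% = growth of cultures given vehicle only.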 The following applies: S. cerevisiae sgs1 mgt1 strain, at 50.0 µM, hits give high values. In short, it runs like this: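 Test agents were incubated with a DNA-repair-mutant yeast strain. Growth was then read and compared against vehicle-treated controls.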
The nature of assay [4]: NCI Yeast Anticancer Drug Screen. Data for the cln2 rad14 strain (AID 165).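 Also: 0% = growth equal to vehicle treated cultures.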 Conditions: S. cerevisiae cln2 rad14 strain, at 50.0 µM, hits give high values. In short, it runs like this:
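Growth of compound-exposed yeast (cln2 rad14 genotype) measured and expressed as inhibition relative to vehicle.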

Assay [5] can be described thus: NCI Yeast Anticancer Drug Screen. Data for the bub3 strain (AID 167). The following applies: S. cerevisiae bub3 mutant strain, at 50.0 µM, hits give high values. In short, it runs like this:
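Inhibition values come from growth of compound-treated mutant yeast normalised to vehicle-treated controls.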

Assay [6] in a line: NCI Yeast Anticancer Drug Screen. Data for the mlh1 rad18 strain (AID 175). Conditions: S. cerevisiae mlh1 rad18 strain growth inhibition; at 50.0 µM; hits give high values. In short, it runs like this: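 In this whole-cell yeast screen, a strain with altered DNA damage repair is challenged with compound, and its growth is measured against matched vehicle-treated controls.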

Each structure is given as a SMILES string. About 79,000 compounds went through this panel and 15% of them were active in at least one assay; those are over-represented in the sample as a whole. Unmarked numbers belong to inactive results. Calls of active or inactive are those of the source. Rule as the data show it: active = growth inhibition above about 70%; inactive = the rest.

Consider `COc1ccc(CCNC(=O)C(=O)c2c[nH]c3ccccc23)cc1OC`, for which the growth inhibition in assay [1] was 12.6%; in assay [2], 18.8%; in assay [3], 22.4%; in assay [4] it was 14.3%; in assay [5], 9.55%; in assay [6] it was 25.2%.
Regarding `COc1ccccc1C(O)(c1ccccc1OC)C1(O)CCN(C)CC1`, the growth inhibition was -10.8% in assay [1]; -10.9% in assay [2]; -4.8% in assay [3]; -4.45% in assay [4]; -5.3% in assay [5]; -10.4% in assay [6].
For `CC(=O)OCC1OC(n2c(S)c(C#N)c(-c3ccccc3)c(C#N)c2=O)C(OC(C)=O)C(OC(C)=O)C1OC(C)=O` (stereo unspecified), the growth inhibition in assay [1] is 22.1%; in assay [2], 8.45%; in assay [3] it was -17.3%; in assay [4], -7.4%; in assay [5], -21.2%; in assay [6] it was -37.1%.
As to `O=C(NC(=O)c1c(F)cccc1F)Nc1ccc(Br)cc1`, the growth inhibition was 29.2% in assay [1]; 53.3% in assay [2]; 19.4% in assay [3]; 7.25% in assay [4]; 34.5% in assay [5]; 23.4% in assay [6].
For the molecule `Fc1ccc2c(c1)Nc1ccccc1S2`, the growth inhibition in assay [1] was -6.1%; in assay [2] it was -1.95%; in assay [3] it was 7.65%; in assay [4], -8.85%; in assay [5], -16%; in assay [6], -14.6%.
Consider `CC(S)c1ccccc1` (stereo unspecified), for which the growth inhibition in assay [1] was 6.4%; in assay [2], -0.55%; in assay [3], 13.2%; in assay [4] it was 11.9%; in assay [5], 25.7%; in assay [6] it was 14.4%.
Turning to `CC(=O)OCCOCCN1CCN(c2c(O)c3c(c(O)c2Cl)C(=O)C=CC3=O)CC1`, the growth inhibition in assay [1] is 79.7% (active); in assay [2], 88.2% (active); in assay [3] it was 90.8% (active); in assay [4], 87.1% (active); in assay [5], 89.3% (active); in assay [6] it was 89.8% (active).
For `COc1cc(C(=O)OC2CC3CN(CCc4c[nH]c5ccccc45)CC3CC2OC)cc(OC)c1OC` (stereo unspecified), the growth inhibition in assay [1] was 5.9%; in assay [2] it was 3.25%; in assay [3], 28.4%; in assay [4], 32.9%; in assay [5] it was 5.05%; in assay [6] it was 45.7%.
Take `CCCCOC(=O)C1CC2CC1C1OC21` (stereo unspecified): the growth inhibition in assay [1] is -67.6%; in assay [2], -63.3%; in assay [3] it was -23.7%; in assay [4], -0.3%; in assay [5], -51.9%; in assay [6], -33.5%.
Regarding `C=CC(C/C(C)=N/Nc1ccc([N+](=O)[O-])cc1[N+](=O)[O-])c1ccccc1` (stereo unspecified), the growth inhibition was -17.7% in assay [1]; -4.85% in assay [2]; -17.6% in assay [3]; -54.4% in assay [4]; -19.6% in assay [5]; -8% in assay [6].
Regarding `CCCCOc1ccc(/C=C/C(=O)OCC(CC)CCCC)cc1` (stereo unspecified), the growth inhibition was -10.2% in assay [1]; -6.2% in assay [2]; 12.4% in assay [3]; -63.4% in assay [4]; 12.2% in assay [5]; -9.05% in assay [6].
For the molecule `c1ccc(-c2cc(-c3ccccc3)c3ccc4c(-c5ccccc5)cc(-c5ccccc5)c5ccc2c3c54)cc1`, the growth inhibition is -43% in assay [1]; -17.4% in assay [2]; -14.3% in assay [3]; 11.6% in assay [4]; -18.9% in assay [5]; -26.2% in assay [6].
On to `CCCCCC(CN(C)C)C(=O)CC(SCC)c1ccc(Cl)c(Cl)c1` (stereo unspecified), for which the growth inhibition in assay [1] was 99.5% (active); in assay [2] it was 99.5% (active); in assay [3], 99.5% (active); in assay [4], 99.5% (active); in assay [5], 99.2% (active); in assay [6] it was 99.3% (active).
Turning to `CCOC(=O)/C(=C/c1cc(OC)ccc1OC)P(=O)(OCC)OCC`, the growth inhibition in assay [1] is 6.05%; in assay [2], -12.9%; in assay [3], -17.6%; in assay [4], -25.1%; in assay [5] it was 4.65%; in assay [6], -0.9%.
As for `CC1CCC(C(C)C)C2(C1)OC(CCl)CS2` (stereo unspecified), the growth inhibition in assay [1] is -0.35%; in assay [2], 14.7%; in assay [3], 7.8%; in assay [4], -18.1%; in assay [5] it was 26.9%; in assay [6], 1.95%.
For the molecule `CCCCC(O)(CC)CC`, the growth inhibition was 3.3% in assay [1]; -23.9% in assay [2]; -3.6% in assay [3]; 5.5% in assay [4]; -16.4% in assay [5]; 15.2% in assay [6].
On to `N#Cc1ccc(CCc2ccc(Cl)cc2)cc1`, for which the growth inhibition in assay [1] was -6.85%; in assay [2] it was -17.2%; in assay [3] it was -6.9%; in assay [4], -41.1%; in assay [5], 1.3%; in assay [6] it was -9.8%.
Consider `C(=N\N1CCN(/N=C/c2c[nH]c3ccccc23)CC1)/c1c[nH]c2ccccc12`, for which the growth inhibition in assay [1] was 10.3%; in assay [2], -11.5%; in assay [3] it was -12.8%; in assay [4] it was -1.05%; in assay [5], 0.7%; in assay [6], -3.05%.
As for `O=C(O)c1ccc(/C=N\N(CCO)C2=NCCN2)cc1`, the growth inhibition in assay [1] was 0%; in assay [2], -4%; in assay [3] it was -23.8%; in assay [4], -31.5%; in assay [5], -0.35%; in assay [6] it was 6.4%.
In the case of `O=[N+]([O-])c1ccc2[nH]nc(OCc3ccccn3)c2c1`, the growth inhibition in assay [1] is 35%; in assay [2], 33.4%; in assay [3], -23.8%; in assay [4], 28.1%; in assay [5], 7.15%; in assay [6], 20.9%.
As to `C=CCOC(=O)Nc1ccc(S(=O)(=O)N(CCC)CCC)cc1`, the growth inhibition is -13.3% in assay [1]; -33% in assay [2]; 32% in assay [3]; -23.4% in assay [4]; -14.7% in assay [5]; -17.2% in assay [6].

The record behind these values is PubChem BioAssay (NCI).
